Measured values: the antibiotic and cytotoxicity screens of Wong et al. (2023)
About 3,300 (8.5%) of roughly 39,000 compounds were called active. The full list was thinned out, with actives kept by preference.

system: HepG2; assay: cytotoxicity call (relative viability < 0.9); conditions: 10 µM

| SMILES | cytotoxicity call |
| --- | --- |
| C[C@H](CO)N1C[C@H](C)[C@@H](CN(C)S(=O)(=O)c2ccc(F)cc2)OCCCC[C@H](C)Oc2ccc(NC(=O)Nc3ccc(F)cc3)cc2C1=O | inactive |
| C[C@@H]1CCCCO[C@H](CN(C)CC2CCCCC2)[C@H](C)CN([C@@H](C)CO)C(=O)c2cc(NS(=O)(=O)c3ccc(Cl)cc3)ccc2O1 | active |
| C[C@@H]1CN([C@H](C)CO)C(=O)c2cc(NC(=O)Nc3ccc(F)cc3)ccc2O[C@@H](C)CCCCO[C@H]1CN(C)S(=O)(=O)c1cccs1 | inactive |
| Cc1cnc(CNC(=O)[C@H]2C[C@H]3[C@@H](CCN3S(C)(=O)=O)O2)cn1 | inactive |
| C[C@H]1CN([C@@H](C)CO)C(=O)c2cc(NC(=O)Cc3cn(C)c4ccccc34)ccc2O[C@@H]1CN(C)Cc1ccc(C(=O)Nc2ccccc2N)cc1 | inactive |
| COc1ccc(S(=O)(=O)Nc2ccc3c(c2)C(=O)N([C@@H](C)CO)C[C@@H](C)[C@H](CN(C)Cc2ccc(Cl)c(Cl)c2)O3)cc1 | active |
| C[C@H]1CCCCO[C@H](CN(C)C(=O)Nc2ccccc2)[C@@H](C)CN([C@@H](C)CO)C(=O)c2cc(NS(=O)(=O)c3ccc(Cl)cc3)ccc2O1 | inactive |
| COc1ccc(-c2cnc3c(c2)C(=O)N([C@H](C)CO)C[C@@H](C)[C@@H](CN(C)C(=O)Cc2ccccn2)O3)cc1 | inactive |
| CO[C@H]1CN(C)C(=O)c2cc(NS(=O)(=O)CC(F)(F)F)ccc2OC[C@@H](C)N(Cc2cccnc2)C[C@@H]1C | inactive |
| NC(=O)N[C@@H]1CC(=O)N(c2ccccc2)C1 | inactive |
| C[C@H]1CN([C@@H](C)CO)S(=O)(=O)c2ccc(C#CC3CCCC3)cc2O[C@@H]1CN(C)C(=O)Cc1ccncc1 | inactive |
| CN(C)C(=O)N1C[C@@H]2[C@@H](C1)C(=O)N(C)C21CCN(S(C)(=O)=O)CC1 | inactive |
| COc1ccc(NC(=O)N(C)C[C@H]2Oc3ccc(NC(=O)Nc4cccc5ccccc45)cc3C(=O)N([C@@H](C)CO)C[C@@H]2C)cc1 | inactive |
| O=C(C[C@H]1C=C[C@@H](NC(=O)c2ccc3c(c2)OCO3)[C@@H](CO)O1)NCc1ccc(Oc2ccccc2)cc1 | inactive |
| C[C@H]1CN([C@@H](C)CO)S(=O)(=O)c2ccc(C#Cc3ccccc3F)cc2O[C@@H]1CN(C)C(=O)Cc1cccnc1 | inactive |
| O=C(C[C@@H]1CC[C@H]2[C@@H](COC[C@@H](O)CN2C(=O)Nc2ccc(C(F)(F)F)cc2)O1)NCCc1ccncc1 | inactive |
| C[C@H](CO)N1C[C@H](C)[C@H](CN(C)Cc2ccc(C(=O)Nc3ccccc3N)cc2)Oc2ccc(NC(=O)Nc3ccc4c(c3)OCO4)cc2CC1=O | inactive |
| COc1cc([C@H]2OC[C@](O)(Cc3ccc(O[C@@H]4O[C@H](CO)[C@@H](O)[C@H](O)[C@H]4O)c(OC)c3)[C@@H]2CO)ccc1O | inactive |
| CCC(=O)OC1(C(=O)CCl)C(C)CC2C3CCC4=CC(=O)C=CC4(C)C3(F)C(O)CC21C (stereo not given) | inactive |
| C=CC[C@@H](CC(=O)N(CCO)Cc1ccccc1)C(=O)N[C@@H](COC(=O)[C@@H](CC=C)Cc1ccc(F)cc1)Cc1c[nH]c2ccccc12 | inactive |
| COc1ccc(NC(=O)N(C)C[C@@H]2OCCCC[C@@H](C)Oc3ccc(NC(=O)CCC(F)(F)F)cc3C(=O)N([C@H](C)CO)C[C@@H]2C)cc1 | inactive |
| COc1ccc2cc3[n+](cc2c1OC)CCc1cc2c(cc1-3)OCO2.[Cl-] | active |
| C[C@@H]1CN([C@H](C)CO)C(=O)Cc2cc(NC(=O)C3CCCCC3)ccc2O[C@H]1CN(C)Cc1ccc(-c2ccccc2)cc1 | inactive |

| SMILES | cytotoxicity call |
| --- | --- |
| CN(C)CC/C=C1/c2ccccc2Sc2ccc(Cl)cc21 | active |
| COc1ccc(S(=O)(=O)N(C)C[C@H]2OCCCC[C@@H](C)Oc3ccc(NC(=O)C4CCCCC4)cc3C(=O)N([C@@H](C)CO)C[C@H]2C)cc1 | inactive |
| Cc1noc(C)c1NC(=O)Nc1ccc2c(c1)CC(=O)N([C@@H](C)CO)C[C@H](C)[C@@H](CN(C)Cc1ccc(C(=O)Nc3ccccc3N)cc1)O2 | inactive |
| C[C@H]1CN([C@@H](C)CO)C(=O)Cc2cc(NC(=O)Cc3cn(C)c4ccccc34)ccc2O[C@@H]1CN(C)C | inactive |
| CC1CCC2(C(=O)O)CCC3(C)C(=CCC4C5(C)CCC(O)C(C)(C)C5CCC43C)C2C1C (stereo not given) | active |
| C[C@H]1O[C@@H](O[C@H]2[C@@H](O)C[C@H](O[C@H]3[C@@H](O)C[C@H](O[C@H]4CC[C@@]5(C)[C@H](CC[C@@H]6[C@@H]5CC[C@]5(C)[C@@H](C7=CC(=O)OC7)CC[C@]65O)C4)O[C@@H]3C)O[C@@H]2C)C[C@H](O)[C@@H]1O | active |
| O=C(C[C@@H]1C=C[C@H](NC(=O)CN2CCOCC2)[C@@H](CO)O1)NCc1cccc(F)c1 | inactive |
| Cc1ccnc(NC(=O)Cn2cnc3c2c(=O)n(C)c(=O)n3C)n1 | inactive |
| CN1CCN(C(=O)C[C@@H]2CC[C@H]3[C@@H](COc4ccc(NC(=O)c5cccs5)cc4C(=O)N3C)O2)CC1 | inactive |
| COc1cc(O)c(C(=O)c2ccccc2)cc1S(=O)(=O)O | inactive |
| C[C@@H]1CN([C@H](C)CO)C(=O)c2cc(NC(=O)Nc3cccc4ccccc34)ccc2O[C@@H](C)CCCCO[C@H]1CN(C)Cc1ccc(C(F)(F)F)cc1 | inactive |
| C[C@H](CO)N1C[C@H](C)[C@@H](CN(C)C(=O)NC2CCCCC2)OCCCC[C@H](C)Oc2ccc(NC(=O)CCC(F)(F)F)cc2C1=O | inactive |
| CCC1OC(=O)CC(O)C(C)C(OC2OC(C)C(O)C(N(C)C)C2O)C(CCN2CC(C)CC(C)C2)CC(C)C(=O)C=CC(C)=CC1COC1OC(C)C(O)C(OC)C1OC (stereo not given) | active |
| COCCNC(=O)C[C@H]1C[C@@H]2c3cc(NS(C)(=O)=O)ccc3O[C@@H]2[C@H](CO)O1 | inactive |
| NC(=O)N1C(=O)[C@H]2[C@H](C1=O)[C@H]1C=C(CCCO)[C@@H]2[C@H](c2cccs2)N1Cc1cc2c(cc1Br)OCO2 | inactive |
| C[C@H]1CN([C@@H](C)CO)C(=O)c2cccc(NC(=O)c3nc4ccccc4s3)c2O[C@H]1CN(C)S(=O)(=O)c1cn(C)cn1 | inactive |
| CO[C@H]1CN(C)C(=O)c2cc(NC(=O)Nc3ccc(Cl)cc3)ccc2OC[C@@H](C)N(C(=O)Nc2c(C)noc2C)C[C@@H]1C | inactive |
| N#CCC(=O)N1CCSCC1 | inactive |
| COc1ccc(-c2cn(CCNC(=O)[C@@H](NS(=O)(=O)c3ccc(C)cc3)C(C)C)nn2)cc1OC | inactive |
| Cc1noc(C)c1S(=O)(=O)Nc1ccc2c(c1)C(=O)N([C@H](C)CO)C[C@H](C)[C@@H](CN(C)C)OCCCC[C@H](C)O2 | inactive |
| C[C@H]1CN([C@@H](C)CO)C(=O)c2ccccc2-c2ccccc2CO[C@@H]1CN(C)C(=O)Nc1ccccc1C(F)(F)F | inactive |
| O=C(C[C@@H]1CC[C@H]2[C@@H](COC[C@@H](O)CN2CC2CCOCC2)O1)N1CCOCC1 | inactive |
